Source: PubChem BioAssay (several laboratories)
Hits are enriched below; roughly 3.9% of the tested compounds scored in any of these assays.
H9c2 protect: protects H9c2 cardiomyocytes from peroxide injury | H2O2 injury protection, ATPLite, 2 h | protection from H2O2 cell death, % at 20 µM | AID 588492 | actives 0.63% (n = 360,000);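 active = compounds giving at least 50% protection of heart cells from peroxide-induced death in the single-dose screen, raw or plate-pattern-corrected value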;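 note: 0% = DMSO wells with peroxide and 100% = DMSO wells without peroxide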
ALR H2O2 inh: inhibitors of human sulfhydryl oxidase ALR. P55789. purified ALR, DTT oxidation, H2O2 HRP-luminol luminescence. inhibition, % (no concentration beside the values). actives 3.8% (n = 290,000);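 active = mean replicate inhibition above about 79%, with every replicate also reaching it, limit read from the data; inconclusive = only one of the two criteria met; inactive = mean below limit and not every replicate reaching it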
Target sequence (P55789 whole entry, looked up): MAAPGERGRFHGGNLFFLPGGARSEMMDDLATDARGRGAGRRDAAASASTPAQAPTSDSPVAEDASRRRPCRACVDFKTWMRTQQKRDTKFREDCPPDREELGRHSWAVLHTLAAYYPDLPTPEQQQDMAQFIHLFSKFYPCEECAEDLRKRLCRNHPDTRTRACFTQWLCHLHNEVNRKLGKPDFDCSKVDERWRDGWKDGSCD
UBC9 SUMO inh: SUMOylation inhibition; actives 0.36% (n = 290,000); P63279; HTRF SUMOylation assay, SAE1/SAE2 + UBC9, in vitro; AID 2006; inhibition, % at 35 µM; in the data active = inhibition above about 50%, passing the limit was not always enough; inconclusive = no clear call, values can overlap the other calls
Target sequence (P63279 whole entry, looked up): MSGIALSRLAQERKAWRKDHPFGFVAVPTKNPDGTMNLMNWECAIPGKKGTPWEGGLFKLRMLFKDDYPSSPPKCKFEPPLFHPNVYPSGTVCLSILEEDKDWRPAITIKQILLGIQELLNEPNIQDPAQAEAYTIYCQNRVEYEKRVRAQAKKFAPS
NTR1 agonist: NTR1 (human) agonism; NTR1-U2OS beta-arrestin-GFP spot imaging, agonist mode; activation, % at 20 µM; AID 493036; P30989; actives 0.17% (n = 330,000);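 active = activation at or above 40% of the spot to cytoplasm intensity ratio, with at least 20 cells analyzed; inconclusive = wells under 20 cells, flagged as cytotoxic or low count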;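 note: 0% = DMSO without peptide and 100% = 100 nM NTR1 peptide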
An asterisk follows results filed as active; ? = inconclusive; . = not tested or not shown.

SMILES	H9c2 protect	ALR H2O2 inh	UBC9 SUMO inh	NTR1 agonist
CCN(CC)S(=O)(=O)c1ccc(NC(=O)COC(=O)c2ccc(NC(=O)CC#N)cc2)cc1	-8	99*	11	3
O=C(NC(=S)Nc1cc([N+](=O)[O-])ccc1O)c1cccnc1	-5	1	5	1
Cc1cccc(C(=O)Nc2nnc(-c3cccnc3)o2)c1	-1	6	12	-1
N#CC1=C(N)NC(SCC(=O)Nc2ccc(Br)cc2)=C(C#N)C12CCCCC2	-27	97*	-18	6
CCCn1c(SCC(=O)NCc2ccc(OC)cc2)n[nH]c1=O	-5	36	14	0
Cc1oc(-c2cccc(Cl)c2)nc1CSCC(=O)O	2	.	5	2
COc1cc(C2C(C#N)=C(N)N(c3ccc(F)cc3)C3=C2S(=O)(=O)CC3)ccc1O (configuration not stated)	2	88*	9	-1
CCOc1cc(/C=C(\C#N)C(=O)NCc2cccnc2)ccc1O	10	88*	0	-1
CC(C)[C@H](NC(=O)c1ccco1)C(=O)OCC(=O)c1ccc2c(c1)NC(=O)CO2	-2	100*	4	0
COc1ccc(CSCC(=O)Nc2ccccc2)cc1[N+](=O)[O-]	0	99*	-7	-1
COc1ccc(C2NC(=O)C(C#N)=C(S)N2c2ccc(C)cc2)cc1OC (configuration not stated)	-2	35	11	0
CC(=O)Nc1ccc(S(=O)(=O)NNC(=O)c2ccc3c(c2)OCO3)cc1	0	15	-1	1
CCOn1c(=O)c(-c2cc3ccccc3o2)[n+]([O-])c2ccccc21	22	93*	4	7
CCOC(=O)c1ccc(NC(=O)CSCCC(=O)O)cc1	-6	99*	2	0
Nc1n[nH]c(N)c1N=Nc1ccc(F)cc1	-10	86*	-14	0
COC1=C/C(=C/c2c(N)n3nc(CC(=O)N4CCCC4)sc3nc2=O)C=CC1=O	6	84*	12	0
Nc1nc(N)nc(-c2cc(O)ccc2O)n1	3	91*	.	0
Cc1cccc(CN2C(=O)/C(=C\c3ccc(C(=O)NCCN4CCOCC4)cc3)Sc3ccccc32)c1	45	-1	10	18
COc1cccc(/C=N/N2CCN(C)CC2)c1	-2	14	-6	-1
CCc1nc(N=Nc2c(O)[nH]c3ccccc23)c2c3c(sc2n1)CCC3	69*	4	2	1
COc1ccc(OCC(O)CN2CCN(c3ccc(OC)cc3)CC2)cc1 (configuration not stated)	5	99*	-10	0
O=C(Nc1ccc2oc(-c3ccccc3F)nc2c1)c1ccc([N+](=O)[O-])o1	58*	-23	48	3
COc1ccc(C(=O)NCC(c2cccnc2)N2CCN(c3ccccc3OC)CC2)cc1OC (configuration not stated)	4	50	2	0
O=C(O)CC(C(=O)O)N1C(=O)/C(=C/c2ccc(-c3nc4ccccc4s3)o2)SC1=S (configuration not stated)	12	49	3	-1
C=CCn1c(SCC(=O)c2ccc(O)c(O)c2)nnc1-c1ccc(OC)cc1	40	91*	.	0
SMILES	H9c2 protect	ALR H2O2 inh	UBC9 SUMO inh	NTR1 agonist
O=C(CSc1nc2ccccc2s1)NCc1cc([N+](=O)[O-])ccc1O	-3	99*	.	11
O=c1oc2ccccc2n1CSC1=NCCS1	2	99*	-2	0
Cc1ccc(C(c2nnnn2CCc2ccccc2)N2CCC(C)CC2)cc1 (configuration not stated)	-23	1	-36	2
O=C(CCNC(=O)Cn1ccc2ccccc2c1=O)NCCc1ccc(Cl)cc1	6	-16	-5	0
COc1ccc(/C=C2\N=C3CCCCCN3C2=O)cc1OC	2	-36	-34	0
Cc1ccc(-n2c(SCC(=O)N/N=C/c3ccccc3OCC(=O)O)nc3ccccc3c2=O)cc1	-5	7	23	1
Oc1cccc2cnccc12	-1	99*	26	0
O=C(Cc1ccccc1[N+](=O)[O-])N1CCN(S(=O)(=O)c2ccccc2)CC1	1	-4	19	0
S=C(Nc1cccc(Cl)c1)Nc1cccc2cnccc12	4	-3	98*	.
CC1Cc2ccccc2N1C(=O)CSc1nc2c(c(=O)n(C)c(=O)n2C)n1Cc1ccccc1 (configuration not stated)	72*	-6	7	4
CCOC(=O)C(CC)n1cnc2c(nnn2-c2ccc(C)cc2)c1=O (configuration not stated)	-6	-4	13	3
C#CCOC(=O)CCC(=O)NCCc1ccccc1	13	8	1	2
COc1ccccc1OCCC(=O)OCC(=O)Nc1ccc(Br)cc1	-9	-7	-13	-1
Cc1c(CC(=O)O)c(=O)oc2c(C)c3occ(-c4ccc(Br)cc4)c3cc12	0	7	10	6
CCOC(=O)N1CCN(CCC(=O)c2ccc(Cl)cc2)CC1	-28	22	3	1
Cc1nc(C)c(/C(O)=C\c2nc3ccc([N+](=O)[O-])cc3oc2=O)o1	-5	99*	15	0
S=C(N/N=C/c1ccco1)NC1CC2CCC1C2 (configuration not stated)	-8	98*	7	0
Cc1c(C(=O)N2CCN(c3ccc([N+](=O)[O-])cc3)CC2)sc2ncn(CC(=O)N3CCOCC3)c(=O)c12	0	33	14	1
CCOc1ccc(-c2nc(CSCC(=O)NCCN3CCOCC3)c(C)o2)cc1	0	99*	-2	2
CCN(CC)c1ccc(CN(C(=O)c2cc(OC)c(OC)c(OC)c2)C2CCS(=O)(=O)C2)cc1 (configuration not stated)	8	94*	9	0
Cc1nc(N)nc(N/N=C/c2c(F)cccc2Cl)n1	-2	.	10	0
CCc1ccc(NC(=O)/C(C#N)=C\c2ccc(OC)c(C(=O)O)c2)cc1	7	99*	8	-1
COc1cc2cc(-c3ccc(O)cc3O)nc(C)c2cc1OC	71*	13	1	9
Cc1ccccc1CSCCNC(=O)CSCc1ccc([N+](=O)[O-])cc1	8	99*	-3	0
COc1cc(/C=C2\SC(=Nc3ccc(Cl)c(C(=O)O)c3)NC2=O)c(Br)c(Br)c1O	-3	98*	30	0
SMILES	H9c2 protect	ALR H2O2 inh	UBC9 SUMO inh	NTR1 agonist
Cc1ccc(C)c(NC(=O)CCNS(=O)(=O)c2ccc3[nH]c(=O)oc3c2)c1	-3	-11	16	1
O=c1[nH][nH]c(-c2ccccc2)c1-c1ccccc1	1	.	.	.
Cc1ccc(NC(=O)COc2ncnc3cc([N+](=O)[O-])ccc23)cc1S(=O)(=O)N1CCOCC1	-2	-18	13	-1
CCOC(=O)c1[nH]cnc1C(=O)N1CCC(C)CC1	2	-3	.	0
Oc1c(Br)cc(Br)cc1/C=N/c1nc2c(s1)CCCC2	59*	-7	.	-1
Cc1ccc(C2=NOC(=O)/C2=C\c2ccccc2)cc1	-3	70	.	2
COc1ccc(N)cc1C#N	-1	-64	30	-2
O=C(CSc1nnnn1-c1ccccc1)Nc1ncc2c(n1)CC(c1ccccc1)CC2=O (configuration not stated)	-1	1	24	2
O=C(CN1CCOc2ccccc21)NCc1ccc(Cl)cc1	-21	99*	-14	3
CCOc1ccc(C2C3=C(CCCC3=O)Nc3ccc4ncccc4c32)cc1 (configuration not stated)	32	-22	-8	0
O=c1c2ccccc2c(/C=N/c2ncn[nH]2)c(O)n1Cc1ccccc1	8	-7	17	16
COc1ccccc1NC(=O)C(C)OC(=O)Cc1n[nH]c(=O)c2ccccc12 (configuration not stated)	66*	-6	.	0
O=C(NC1CCCCC1)C(c1ccc2ncccc2c1)N(Cc1ccccc1)C(=O)c1ccc2c(c1)OCCO2 (configuration not stated)	53*	-1	2	3
CC(C)C1C(=O)N(Cc2cn(Cc3ccco3)nn2)CCS(=O)(=O)N1Cc1ccc(-c2ccncc2)cc1 (configuration not stated)	-3	.	.	.
